Screens (PubChem)
EPAC2 ag: activates human EPAC2 exchange factor; Q8WZA2; EPAC2 activation, biochemical qHTS; response scale: 100% = 6.5 mM cAMP response; Potency, µM (top dose mostly 154 µM), hits mostly activators; actives 0.079% (n = 360,000); AID 720711; note: nearly all actives have a fitted effect of over 50% in size
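Nucleotide exchange monitored as fluorescence drop when BODIPY-GDP leaves Rap1B. Reaction: 100 nM EPAC2, 250 nM RAP1B-BODIPY-GDP, 50 uM GDP, room temperature, kinetic read over 30 min. Activity expressed relative to 6.5 mM cAMP.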
USP1 inh: USP1/UAF1 (human) deubiquitinase inhibition; O94782; recombinant USP1/UAF1, Ub-Rhodamine cleavage fluorescence; actives 0.23% (n = 390,000); Potency, µM (doses to about 57.1 µM), actives largely listed as inhibitors; note: nearly all actives have a fitted effect of over 60% in size
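In this screen, compounds sit with the deubiquitinase complex (1nM) for 15 min at room temperature before Ub-Rho is added at 150nM final. Fluorescence rise is then followed for 6 reads every 60 seconds.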
EPAC2 antag: antagonists of human EPAC2; Potency, µM (doses to about 114 µM), usual class: inhibitors; actives 0.18% (n = 360,000); Q8WZA2; EPAC2 GEF exchange of Rap1B-BODIPY-GDP, fluorescence; note: nearly all actives have a fitted effect of over 45% in size
EPAC1 agonist: agonists of human EPAC1. EPAC1 agonist qHTS, biochemical assay; response scale: 100% = response to 6.5 mM cAMP. Potency, µM (top dose mostly 154 µM), usual class: activators. actives 0.073% (n = 360,000); note: nearly all actives have a fitted effect of over 60% in size
Target sequence (O95398 whole entry, looked up): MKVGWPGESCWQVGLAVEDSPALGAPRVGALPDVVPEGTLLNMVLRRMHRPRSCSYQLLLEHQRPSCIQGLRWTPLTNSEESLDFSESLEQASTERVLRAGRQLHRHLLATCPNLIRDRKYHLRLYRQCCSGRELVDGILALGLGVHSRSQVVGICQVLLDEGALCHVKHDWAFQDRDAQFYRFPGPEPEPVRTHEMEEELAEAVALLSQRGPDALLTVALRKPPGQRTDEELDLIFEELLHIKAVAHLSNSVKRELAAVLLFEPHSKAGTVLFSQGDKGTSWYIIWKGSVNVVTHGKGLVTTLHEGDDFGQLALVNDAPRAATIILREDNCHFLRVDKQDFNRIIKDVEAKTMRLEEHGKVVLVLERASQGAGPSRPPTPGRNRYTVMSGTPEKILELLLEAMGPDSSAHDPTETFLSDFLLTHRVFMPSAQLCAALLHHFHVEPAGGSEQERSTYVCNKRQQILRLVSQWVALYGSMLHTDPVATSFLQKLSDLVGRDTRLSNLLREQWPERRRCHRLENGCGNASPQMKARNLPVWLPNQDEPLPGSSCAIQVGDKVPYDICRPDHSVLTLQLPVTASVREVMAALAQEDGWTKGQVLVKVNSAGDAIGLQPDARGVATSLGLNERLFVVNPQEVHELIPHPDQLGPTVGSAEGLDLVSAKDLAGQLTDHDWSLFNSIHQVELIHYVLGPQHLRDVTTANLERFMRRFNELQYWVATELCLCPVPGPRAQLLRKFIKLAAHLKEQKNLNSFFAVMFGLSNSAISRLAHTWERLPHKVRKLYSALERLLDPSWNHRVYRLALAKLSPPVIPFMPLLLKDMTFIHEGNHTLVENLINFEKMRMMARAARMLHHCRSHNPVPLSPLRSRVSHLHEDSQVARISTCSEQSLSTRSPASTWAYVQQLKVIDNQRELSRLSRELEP
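Compounds were pinned as a concentration titration into mixtures of EPAC1 (100 nM), BODIPY-GDP-loaded Rap1B (250 nM) and GDP (50 uM). After 5 min at room temperature, fluorescence was followed for 30 min; activity was scaled to 6.5 mM cAMP.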
VDR inhibitor: vitamin D3 receptor (human) inhibition; P11473; VDR-SRC2-3 peptide fluorescence polarization, 2 h; Potency, µM, most hits filed as inhibitors; actives 0.93% (n = 400,000)
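Signal is fluorescence polarization, reporting how far test compounds block the interaction of VDR with the SRC2-3 coregulator peptide after a 2 h room-temperature incubation.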
EPAC1 antagonist: blocks human EPAC1 exchange factor. Potency, µM (highest dose often 115 µM), hits mostly inhibitors. actives 0.14% (n = 360,000). EPAC1 GEF assay, Rap1b-BODIPY-GDP exchange fluorescence. O95398; note: nearly all actives have a fitted effect of over 50% in size
Of the large screens only hits and unclear results are named; the others gave an inactive call; ! = not active in a repeat. Most compounds without a hit are left out; they make up all but 1.2% or so of the library. Calls come from the whole dose curve; as a rule, active = well fitted curve in the direction sought with a large enough effect; inconclusive = small, poorly fitted or top-dose-only effect, or another doubt; inactive = no such curve, though single readings can be large; an effect the other way counts as inactive or inconclusive.

Cc1ccc(S(=O)(=O)Nc2ccccc2C(=O)Nc2nc(-c3ccc(F)cc3)cs2)cc1	EPAC1 antagonist 79µM
O=C(/C=C/c1ccc2c(c1)OCO2)c1ccccn1	USP1 inh inconclusive, VDR inhibitor 79µM
CS(=O)(=O)c1ccc(Cl)c(NC(=O)Cc2ccccc2F)c1	VDR inhibitor 79µM
O=C(C=Cc1ccc2c(c1)OCO2)c1ccccc1	VDR inhibitor 40µM
COc1cc(C)ccc1OCCn1c(-c2ccc(Cl)cc2)nc2ccccc2c1=O	none (no result: EPAC2 ag, EPAC2 antag, EPAC1 agonist, EPAC1 antagonist)
Cc1nnc(NC(=O)c2nc(SCc3ccccc3F)ncc2Cl)s1	none (no result: EPAC2 ag, EPAC2 antag, EPAC1 agonist, EPAC1 antagonist)
Cc1ccc2c(c1)C(=O)C(=O)N2Cc1ccc(Cl)cc1	VDR inhibitor 25µM
CSc1nc(N2CCOCC2)c2c3c(sc2n1)CCCC3	EPAC2 antag 18µM
COC(=O)C1(C(=O)OC)CC2=CC(CC2=O)Cc2ccccc2[C@@H]1C[N+](=O)[O-] (stereo partly specified)	none (no result: EPAC2 ag, USP1 inh, EPAC2 antag, EPAC1 agonist, EPAC1 antagonist)
CC12CCC=CC1C(c1ccc3ccccc3c1C=Cc1ccccc1)N(Cc1ccccc1)C2=O (stereo unspecified)	none (no result: EPAC2 ag, USP1 inh, EPAC2 antag, EPAC1 agonist, EPAC1 antagonist)
Cc1c(Cl)cccc1NS(=O)(=O)c1ccc2c(c1)C1C=CCC1C(c1ccc(C(=O)O)cc1)N2 (stereo unspecified)	USP1 inh inconclusive, VDR inhibitor inconclusive, EPAC1 antagonist 56µM
CCn1c2ccccc2c2cc(NC(=O)c3ccc(=O)oc3)ccc21	EPAC2 ag 100µM, USP1 inh inconclusive
CCOc1ccc2oc(C(=O)N(C)CC(=O)Nc3ccc(OCC)c(OCC)c3)c(C)c2c1	EPAC1 agonist 56µM
C=C1C(=O)O[C@@H]2[C@H]3O[C@]3(C)CC/C=C(\C)CC[C@@H]12	VDR inhibitor 22µM!
COC(=O)C1=C[C@@H](C(=O)OC)C2C3=C(C(=O)[C@]2(C)NC(=O)c2ccccc2)[C@H](C)n2c(=O)n(-c4ccccc4)c(=O)n2[C@@H]3C1 (stereo partly specified)	none (no result: EPAC2 ag, USP1 inh, EPAC2 antag, EPAC1 agonist, EPAC1 antagonist)
O=C(NP(=O)(N1CCCC1)N1CCCC1)C1=C(N2CCOCC2)/C(=C/c2cccc([N+](=O)[O-])c2)CC1	none
CC(=O)c1cccc2c(O)c(C3=Nc4ccccc4C3=O)[nH]c12	USP1 inh inconclusive, VDR inhibitor 56µM
CC(=O)Nc1nc(-c2cccc3ccccc23)cs1	VDR inhibitor 25µM
Cc1ccc2c(c1)C(=O)C(=O)N2Cc1ccc(F)cc1	VDR inhibitor inconclusive
CC(=O)Nc1nc(-c2ccc(-c3ccccc3)cc2)cs1	none (no result: VDR inhibitor)
COc1cc(/C=C(/C#N)C(=O)Nc2ccccc2)c(Br)cc1OCc1ccc(C(=O)O)cc1	VDR inhibitor 50µM, EPAC1 antagonist inconclusive
COc1ccc(-c2nc3ccc(NC(C)=O)cc3c(=O)n2Cc2cccc(Cl)c2)cc1COc1ccc(NC(C)=O)cc1	none (no result: EPAC2 ag, USP1 inh, EPAC2 antag, EPAC1 agonist, EPAC1 antagonist)
COc1cc2c3nnc(-c4ccc(F)cc4)c-3cn(Cc3cccc(C)c3)c2cc1OC	EPAC2 ag inconclusive, USP1 inh 32µM
COc1ccc(NC(=O)N(C)C[C@H]2Oc3ccc(NC(=O)CCN4CCOCC4)cc3C(=O)N([C@@H](C)CO)C[C@H]2C)cc1	USP1 inh 5µM
CCOc1ccc(C(=O)CCN2CCCCC2)cc1	VDR inhibitor inconclusive
Cc1ccc(SCC(Cc2ccccc2)N2CCN(CC(C)C)CCC2=O)cc1 (stereo unspecified)	none (no result: EPAC2 ag, USP1 inh, EPAC2 antag, EPAC1 agonist, EPAC1 antagonist)
CN(C)c1ccccc1-c1cc(NC=O)c2ncc(-c3cccc(C(F)(F)F)c3)n2c1	EPAC2 antag inconclusive, EPAC1 antagonist 32µM (no result: USP1 inh, VDR inhibitor)
O=c1ccc(N=Nc2ccccc2)ccc1O	none
CN(C)CCCN(C(=O)c1cc2cc([N+](=O)[O-])ccc2s1)c1nc2cc3c(cc2s1)OCCO3	EPAC2 antag 50µM, EPAC1 antagonist inconclusive
CCC1CCCCC1	none (no result: EPAC2 ag, USP1 inh, EPAC2 antag, EPAC1 agonist, EPAC1 antagonist)
CC(=O)c1cccc(NC(=O)c2ccc3c(c2)OCO3)c1	VDR inhibitor 79µM
Cc1cccc(-c2nc3ccccc3c(=O)n2NC(=S)N(C)C)c1	VDR inhibitor 50µM
